From article PMC7862700, “An all-to-all approach to the identification of sequence-specific readers for epigenetic DNA modifications on cytosine”

Legend:
Experiment in all cases: DAPPL (digital affinity profiling via proximity ligation, sequencing); 10 mM Tris-HCl pH 7.5, 50 mM NaCl, 1 mM DTT, 4% glycerol, room temperature, 30 min; GST-TFs on glutathione beads, 16-mer random dsDNA library, 0.1% formaldehyde crosslink after washing; high values mean tight binding
Conditions in all cases: protein: recombinant; tags: N-terminal GST; dsDNA, one strand shown
ERF = molecular target: T1, ERF (Homo sapiens, UniProt P50548 1-548)
T1 sequence: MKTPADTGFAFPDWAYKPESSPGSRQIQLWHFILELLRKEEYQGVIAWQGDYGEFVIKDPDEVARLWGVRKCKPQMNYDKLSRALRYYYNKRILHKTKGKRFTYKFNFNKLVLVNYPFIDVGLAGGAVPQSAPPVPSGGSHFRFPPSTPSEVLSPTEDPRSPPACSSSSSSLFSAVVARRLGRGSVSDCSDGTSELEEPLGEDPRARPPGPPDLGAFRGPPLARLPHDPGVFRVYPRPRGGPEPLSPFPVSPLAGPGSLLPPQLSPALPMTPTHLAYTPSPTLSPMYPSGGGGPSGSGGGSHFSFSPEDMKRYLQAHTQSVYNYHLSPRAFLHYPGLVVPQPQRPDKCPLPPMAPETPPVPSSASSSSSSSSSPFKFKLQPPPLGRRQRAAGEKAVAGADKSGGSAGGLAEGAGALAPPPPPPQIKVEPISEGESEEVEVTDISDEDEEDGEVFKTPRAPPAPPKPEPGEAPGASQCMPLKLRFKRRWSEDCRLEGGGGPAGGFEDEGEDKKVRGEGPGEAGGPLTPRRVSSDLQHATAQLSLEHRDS
Method in brief: (§1)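 Binding signal is defined as a hexamer's read frequency for one factor over its frequency for the tag-only sample. To obtain reads, GST-fused human transcription factors were expressed in yeast, captured on glutathione beads, barcoded with DNA and pooled with that sample. Pools met 200 nmole of a 16-mer random double-stranded DNA library in Tris/NaCl/DTT/glycerol buffer for 30 min at room temperature before washing, 0.1% formaldehyde crosslinking, proximity ligation (BsaI/T4 ligase, 1 h, 37 °C), PCR and Illumina NextSeq500 sequencing.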

ETV3L = molecular target: T2, ETV3L (Homo sapiens, UniProt Q6ZN32 1-361)
T2 sequence: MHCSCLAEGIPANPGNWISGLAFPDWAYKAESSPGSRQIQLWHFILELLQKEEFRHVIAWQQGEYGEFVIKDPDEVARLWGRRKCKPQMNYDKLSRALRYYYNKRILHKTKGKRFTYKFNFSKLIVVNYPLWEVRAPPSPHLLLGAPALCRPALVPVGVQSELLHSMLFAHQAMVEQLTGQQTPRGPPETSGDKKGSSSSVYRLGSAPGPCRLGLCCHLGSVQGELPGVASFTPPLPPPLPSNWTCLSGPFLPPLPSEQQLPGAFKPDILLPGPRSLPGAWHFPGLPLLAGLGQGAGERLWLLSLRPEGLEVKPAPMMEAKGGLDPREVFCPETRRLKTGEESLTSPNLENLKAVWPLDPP
Method in brief: as §1

ETS2 = molecular target: T3, ETS2 (Homo sapiens, UniProt P15036 1-469)
T3 sequence: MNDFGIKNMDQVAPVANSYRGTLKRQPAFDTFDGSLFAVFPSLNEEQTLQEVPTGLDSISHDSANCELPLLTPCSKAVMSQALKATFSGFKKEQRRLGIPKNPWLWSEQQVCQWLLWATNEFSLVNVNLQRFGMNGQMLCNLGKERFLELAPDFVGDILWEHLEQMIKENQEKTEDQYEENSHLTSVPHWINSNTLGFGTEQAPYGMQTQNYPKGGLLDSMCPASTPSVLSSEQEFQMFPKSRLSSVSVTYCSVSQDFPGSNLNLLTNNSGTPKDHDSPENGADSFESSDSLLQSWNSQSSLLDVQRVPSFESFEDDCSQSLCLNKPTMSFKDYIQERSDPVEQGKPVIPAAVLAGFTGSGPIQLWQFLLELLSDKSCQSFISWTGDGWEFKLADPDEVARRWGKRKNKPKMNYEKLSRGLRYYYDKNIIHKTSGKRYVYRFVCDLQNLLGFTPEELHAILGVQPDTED
Method in brief: as §1

SPDEF = molecular target: T4, SPDEF (Homo sapiens, UniProt O95238 1-335)
T4 sequence: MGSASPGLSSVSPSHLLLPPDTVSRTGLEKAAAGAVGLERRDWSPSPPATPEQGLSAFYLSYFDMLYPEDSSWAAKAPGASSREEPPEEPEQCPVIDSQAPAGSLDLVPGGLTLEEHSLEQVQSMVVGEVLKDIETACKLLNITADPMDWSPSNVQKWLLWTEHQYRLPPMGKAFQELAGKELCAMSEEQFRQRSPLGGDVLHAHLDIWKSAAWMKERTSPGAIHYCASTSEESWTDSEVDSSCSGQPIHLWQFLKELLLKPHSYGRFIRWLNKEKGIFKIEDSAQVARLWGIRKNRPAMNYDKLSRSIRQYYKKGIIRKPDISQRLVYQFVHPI
Method in brief: as §1

ETV7 = molecular target: T5, ETV7 (Homo sapiens, UniProt Q9Y603 1-341)
T5 sequence: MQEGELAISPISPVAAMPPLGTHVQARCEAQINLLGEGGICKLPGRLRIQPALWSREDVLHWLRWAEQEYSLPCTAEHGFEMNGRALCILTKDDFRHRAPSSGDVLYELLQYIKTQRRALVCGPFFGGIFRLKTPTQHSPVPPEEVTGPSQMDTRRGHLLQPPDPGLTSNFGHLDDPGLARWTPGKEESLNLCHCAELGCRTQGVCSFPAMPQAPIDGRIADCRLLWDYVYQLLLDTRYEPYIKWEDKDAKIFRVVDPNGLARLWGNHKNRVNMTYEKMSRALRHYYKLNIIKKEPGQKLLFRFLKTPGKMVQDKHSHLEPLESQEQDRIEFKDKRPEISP
Method in brief: as §1

ELF5 = molecular target: T6, ELF5 (Homo sapiens, UniProt Q9UKW6-2 1-255)
T6 sequence: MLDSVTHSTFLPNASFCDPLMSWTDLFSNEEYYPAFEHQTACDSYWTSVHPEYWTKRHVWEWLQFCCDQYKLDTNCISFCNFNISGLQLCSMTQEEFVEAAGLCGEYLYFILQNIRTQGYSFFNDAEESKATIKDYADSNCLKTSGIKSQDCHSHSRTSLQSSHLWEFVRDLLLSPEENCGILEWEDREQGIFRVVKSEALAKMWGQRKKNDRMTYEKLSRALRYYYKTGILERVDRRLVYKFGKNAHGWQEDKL
Method in brief: as §1

ETV3 = molecular target: T7, ETV3 (Homo sapiens, UniProt P41162-2 1-143)
T7 sequence: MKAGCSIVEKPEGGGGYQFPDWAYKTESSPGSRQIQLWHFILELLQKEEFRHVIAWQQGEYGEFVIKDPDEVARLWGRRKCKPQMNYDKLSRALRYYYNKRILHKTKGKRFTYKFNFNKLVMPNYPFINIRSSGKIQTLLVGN
Method in brief: as §1

ETV6 = ETV6 (Homo sapiens, UniProt P41212 1-452)
ETV6, sequence (P41212 whole entry): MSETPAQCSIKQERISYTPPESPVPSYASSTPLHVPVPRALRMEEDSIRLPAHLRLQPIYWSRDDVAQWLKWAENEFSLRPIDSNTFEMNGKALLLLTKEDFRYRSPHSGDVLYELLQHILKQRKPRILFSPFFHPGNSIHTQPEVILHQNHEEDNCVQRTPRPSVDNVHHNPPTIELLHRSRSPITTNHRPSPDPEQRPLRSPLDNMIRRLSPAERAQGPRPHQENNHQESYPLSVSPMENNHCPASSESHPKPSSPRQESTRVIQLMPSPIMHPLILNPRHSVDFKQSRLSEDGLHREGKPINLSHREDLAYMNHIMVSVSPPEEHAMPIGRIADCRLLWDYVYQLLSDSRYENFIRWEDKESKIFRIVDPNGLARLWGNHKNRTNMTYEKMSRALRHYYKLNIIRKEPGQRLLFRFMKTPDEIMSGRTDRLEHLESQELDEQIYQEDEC
Method in brief: as §1

With CTTCAT the binding signal (ERF) was 1.35 fold enrichment (6-mer frequency, TF over GST control), the binding signal (ETV3L) was 1.52 fold enrichment (6-mer frequency, TF over GST control) and the binding signal (ETS2) was 1.43 fold enrichment (6-mer frequency, TF over GST control). For the same sequence, the binding signal (SPDEF) was 1.43 fold enrichment (6-mer frequency, TF over GST control), the binding signal (ETV7) was 1.46 fold enrichment (6-mer frequency, TF over GST control) and the binding signal (ELF5) was 1.44 fold enrichment (6-mer frequency, TF over GST control). For the same sequence, the binding signal (ETV3) was 1.46 fold enrichment (6-mer frequency, TF over GST control) and the binding signal (ETV6) was 1.33 fold enrichment (6-mer frequency, TF over GST control).

In the case of CATACT, the binding signal (ERF) was 1.3 fold enrichment (6-mer frequency, TF over GST control), the binding signal (ETV3L) was 1.33 fold enrichment (6-mer frequency, TF over GST control) and the binding signal (ETS2) was 1.32 fold enrichment (6-mer frequency, TF over GST control). The binding signal (SPDEF) was 1.23 fold enrichment (6-mer frequency, TF over GST control), the binding signal (ETV7) was 1.28 fold enrichment (6-mer frequency, TF over GST control) and the binding signal (ELF5) was 1.27 fold enrichment (6-mer frequency, TF over GST control). The binding signal (ETV3) was 1.36 fold enrichment (6-mer frequency, TF over GST control) and the binding signal (ETV6) was 1.26 fold enrichment (6-mer frequency, TF over GST control).

TCTTGA was tested, and the binding signal (ERF) was 1.49 fold enrichment (6-mer frequency, TF over GST control), the binding signal (ETV3L) was 1.32 fold enrichment (6-mer frequency, TF over GST control) and the binding signal (ETS2) was 1.28 fold enrichment (6-mer frequency, TF over GST control). For the same sequence, the binding signal (SPDEF) was 1.25 fold enrichment (6-mer frequency, TF over GST control), the binding signal (ETV7) was 1.22 fold enrichment (6-mer frequency, TF over GST control) and the binding signal (ELF5) was 1.3 fold enrichment (6-mer frequency, TF over GST control). For the same sequence, the binding signal (ETV3) was 1.18 fold enrichment (6-mer frequency, TF over GST control) and the binding signal (ETV6) was 1.24 fold enrichment (6-mer frequency, TF over GST control).

In the case of GCTCCT, the binding signal (ERF) was 1.54 fold enrichment (6-mer frequency, TF over GST control), the binding signal (ETV3L) was 1.61 fold enrichment (6-mer frequency, TF over GST control) and the binding signal (ETS2) was 1.45 fold enrichment (6-mer frequency, TF over GST control). For the same sequence, the binding signal (SPDEF) was 1.54 fold enrichment (6-mer frequency, TF over GST control), the binding signal (ETV7) was 1.43 fold enrichment (6-mer frequency, TF over GST control) and the binding signal (ELF5) was 1.44 fold enrichment (6-mer frequency, TF over GST control). The binding signal (ETV3) was 1.37 fold enrichment (6-mer frequency, TF over GST control) and the binding signal (ETV6) was 1.5 fold enrichment (6-mer frequency, TF over GST control).

In the case of TTGACA, the binding signal (ERF) was 1.46 fold enrichment (6-mer frequency, TF over GST control), the binding signal (ETV3L) was 1.37 fold enrichment (6-mer frequency, TF over GST control) and the binding signal (ETS2) was 1.4 fold enrichment (6-mer frequency, TF over GST control). The binding signal (SPDEF) was 1.3 fold enrichment (6-mer frequency, TF over GST control), the binding signal (ETV7) was 1.44 fold enrichment (6-mer frequency, TF over GST control) and the binding signal (ELF5) was 1.29 fold enrichment (6-mer frequency, TF over GST control). For the same sequence, the binding signal (ETV3) was 1.26 fold enrichment (6-mer frequency, TF over GST control) and the binding signal (ETV6) was 1.32 fold enrichment (6-mer frequency, TF over GST control).

With CTGCCT the binding signal (ERF) was 1.23 fold enrichment (6-mer frequency, TF over GST control), the binding signal (ETV3L) was 1.26 fold enrichment (6-mer frequency, TF over GST control) and the binding signal (ETS2) was 1.16 fold enrichment (6-mer frequency, TF over GST control). For the same sequence, the binding signal (SPDEF) was 1.31 fold enrichment (6-mer frequency, TF over GST control), the binding signal (ETV7) was 1.36 fold enrichment (6-mer frequency, TF over GST control) and the binding signal (ELF5) was 1.29 fold enrichment (6-mer frequency, TF over GST control). The binding signal (ETV3) was 1.23 fold enrichment (6-mer frequency, TF over GST control) and the binding signal (ETV6) was 1.31 fold enrichment (6-mer frequency, TF over GST control).

In the case of TGTTAT, the binding signal (ERF) was 1.47 fold enrichment (6-mer frequency, TF over GST control), the binding signal (ETV3L) was 1.49 fold enrichment (6-mer frequency, TF over GST control) and the binding signal (ETS2) was 1.34 fold enrichment (6-mer frequency, TF over GST control). For the same sequence, the binding signal (SPDEF) was 1.41 fold enrichment (6-mer frequency, TF over GST control), the binding signal (ETV7) was 1.24 fold enrichment (6-mer frequency, TF over GST control) and the binding signal (ELF5) was 1.36 fold enrichment (6-mer frequency, TF over GST control). For the same sequence, the binding signal (ETV3) was 1.32 fold enrichment (6-mer frequency, TF over GST control) and the binding signal (ETV6) was 1.39 fold enrichment (6-mer frequency, TF over GST control).
